# From PubChem BioAssay AID1906 (The Scripps Research Institute Molecular Screening Center, 2009)
# In all, about 300,000 compounds went through this assay and about 1,500 (0.5%) were called active.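 How the source made its calls: active means inhibition above the mean of all tested compounds plus 3 SD, set per screening campaign (cut at about 17% in these data); inactive means the rest.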 This excerpt belongs to a sample that is enriched for actives.
# Tested on: cathepsin L1 (Fasciola hepatica)
# Assay: CTSL1 protease inhibition, fluke enzyme – biochemical, QFRET, fluorogenic peptide substrate, counter-screen for PFM18AAP inhibitor project, primary screen (AID 1906);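 further: 0% = plate median of test compound wells and 100% = 1 µM Z-Phe-Ala-diazomethylketone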
# Settings: recombinant F. hepatica cathepsin L1, Z-Leu-Arg-MCA fluorescence; at 5.96 µM; active compounds read high
row,Structure (SMILES),inhibition
1,O=C(N/N=C/c1ccc([N+](=O)[O-])o1)c1cn(-c2ccccc2)nc1-c1ccc(F)cc1,1.54% (inactive)
2,COc1ccc(C(CCN(Cc2ccc(OC)c(OC)c2)C(=O)CCl)c2ccccc2)cc1 (stereo unspecified),59.9% (active)
3,COC1=C(N2CCOCC2)C(=O)c2ccccc2C1=O,21.1% (active)
4,O=C(c1ccc(F)cc1)N1CCCC(C(=O)N2CCCCC2)C1 (stereo unspecified),-2.4% (inactive)
5,C=CCn1c(=S)[nH]c2scc(-c3ccco3)c2c1=O,-1.34% (inactive)
6,Cc1ccc(C2C(C#N)C(C#N)N3CCCN23)cc1 (stereo unspecified),1.37% (inactive)
7,NC(=O)C1CCN(C(=O)/C(=C/c2ccco2)NC(=O)c2ccccc2)CC1,3.81% (inactive)
8,CC(=O)c1cccc(NC(=S)N2CCN(S(C)(=O)=O)CC2)c1,-1.96% (inactive)
9,Cc1ccc(O/C=C2\OC(=O)c3ccccc32)cc1,2.38% (inactive)
10,Cc1ccc(NC(=S)N(CCN2CCCCC2)Cc2ccco2)cc1C,-2.51% (inactive)
11,O=C1C(Cl)=C(N2CCOCC2)C(=O)N1c1ccccc1,42.9% (active)
12,CC(=O)c1cc(C#N)c(N2CC(C)OC(C)C2)nc1C (stereo unspecified),20% (active)
13,CCOc1cc(N2CCOCC2)c(OCC)cc1NC(=O)COc1cccc(Cl)c1,30.1% (active)
14,CCOc1cc(NS(=O)(=O)c2ccc(OC)cc2)c(OCC)cc1NC(C)=O,-2.89% (inactive)
15,CC(OC(=O)CCC(=O)c1ccccc1)C(=O)Nc1ccc(F)cc1 (stereo unspecified),-70.5% (inactive)
16,CCn1cc(C(=O)N2CCN(Cc3ccc4c(c3)OCO4)CC2)c2cc(OC)c(OC)cc2c1=O,7.48% (inactive)
17,COc1ccccc1C(CNC(=O)c1cccc(NS(=O)(=O)c2ccc(Br)cc2)c1)N(C)C (stereo unspecified),4.17% (inactive)
18,CS(=O)(=O)c1ccc(Cl)c(NC(=O)COC(=O)c2ncc(Cl)c(Cl)c2Cl)c1,-5.36% (inactive)
19,CC(=O)c1ccccc1NC(=O)CC1(CC(=O)O)CCCCC1,2.79% (inactive)
20,Cc1cc(C)n(-c2nc(O)cc(=O)[nH]2)n1,-2.61% (inactive)
21,O=C(NCCC1CCCCN1S(=O)(=O)c1cccs1)C(=O)Nc1ccc(F)cc1F (stereo unspecified),2.68% (inactive)

row,Structure (SMILES),inhibition
1,CCOC(=O)/C(=C\c1ccc([N+](=O)[O-])cc1)C(=O)c1cc(C(C)=O)c(Nc2ccccc2)s1,-2.81% (inactive)
2,O=C(Nc1cccnc1Oc1ncnc2cc(Cl)ccc12)c1ccc(F)cc1,19.2% (active)
3,Cc1ccc(-n2c(C)cc(/C=N\NC(=O)CC(=O)NC(C)C)c2C)cc1,-0.88% (inactive)
4,COC(C(=O)Nc1ccc(S(=O)(=O)Nc2ccc(C)c(C)c2)cc1)c1ccccc1 (stereo unspecified),1.68% (inactive)
5,C#CCOCCOCCOCCNc1nc(N2CCN(C(=O)C([C@@H](C)CC)n3cc(C(N)COC(=O)C(F)(F)F)nn3)CC2)nc(N2CCN(C(=O)[C@H](CCCCN)n3cc(C(N)CC(C)C)nn3)CC2)n1 (stereo partly specified),33.1% (active)
6,COCCn1c(N)c(N(Cc2ccccc2)C(=O)C2CCCCC2)c(=O)[nH]c1=O,3.45% (inactive)
7,Cc1nn(CC(=O)NC2CCCCC2)c(=O)c2cccn12,-0.36% (inactive)
8,Cc1cc(NC(=O)CCC(=O)N(Cc2ccccc2)C(C(=O)NC2CCCC2)c2ccc(C)o2)no1 (stereo unspecified),29.5% (active)
9,CCN(CC)C(=O)CSc1nc2ccccc2o1,-2.89% (inactive)
10,C/C(=N\NC(=O)c1ccc2ccccc2c1)c1cccnc1,0.17% (inactive)
11,COc1ccc(C=C(C#N)C#N)c(CSc2ccccn2)c1,-4.15% (inactive)
12,C/C(CCC(=O)OC[C@H]1O[C@H](C#Cc2ccccc2)C=C[C@@H]1Oc1ccc(C)cc1)=N\OC[C@@H](O)[C@H]1O[C@@H]2OC(C)(C)O[C@@H]2[C@H]1O,-0.48% (inactive)
13,Cc1ccc(-c2nnc(C)c(N3CC(C)OC(C)C3)n2)cc1 (stereo unspecified),1.07% (inactive)
14,C#CCOCCOCCOCCNc1nc(N2CCN(C(=O)[C@H](CCCCN)n3cc([C@@H](N)C(C)CC)nn3)CC2)nc(N2CCN(C(=O)[C@H](Cc3ccc(O)cc3)n3cc([C@@H](N)C(C)CC)nn3)CC2)n1 (stereo partly specified),5.02% (inactive)
15,Cc1ccc2cc(C)c(N3CCC(C)CC3)nc2c1,-2.83% (inactive)
16,COc1ccc(CCNC(=O)COC(=O)C2CCCCC2)cc1,-2.54% (inactive)
17,CCOc1cc(C)ccc1OCc1nnc(SCC(=O)Nc2cccc(C(=O)O)c2)n1-c1ccccc1,-6.39% (inactive)
18,COc1ccc(CNC(=O)C2(CC3CC(c4ccccc4)=NO3)CCN(C(=O)c3cccc(O)c3)CC2)cc1 (stereo unspecified),-1.66% (inactive)
19,COn1c(=O)c(=O)n(OC)c2ccccc21,2.56% (inactive)
20,CCSc1nc2c(c(=O)[nH]1)C(c1cccnc1)C(C(=O)OC(C)C)=C(C)N2 (stereo unspecified),4.8% (inactive)
